# Reference: publication PMC12820563, “FoxP3 forms a head-to-head dimer in vivo and stabilizes its multimerization on adjacent microsatellites”
# The full ranking holds about 16,000 sequences; the median of “rpm ratio (pull-down/input)” is about 0.94, and the highest 2% start at about 1.7. Shown is part of a subset that was picked to be rich in the highest values.
# Target: T1, MBP-FoxP1dN (Mus musculus, UniProt P58462 326-579)
# T1 sequence: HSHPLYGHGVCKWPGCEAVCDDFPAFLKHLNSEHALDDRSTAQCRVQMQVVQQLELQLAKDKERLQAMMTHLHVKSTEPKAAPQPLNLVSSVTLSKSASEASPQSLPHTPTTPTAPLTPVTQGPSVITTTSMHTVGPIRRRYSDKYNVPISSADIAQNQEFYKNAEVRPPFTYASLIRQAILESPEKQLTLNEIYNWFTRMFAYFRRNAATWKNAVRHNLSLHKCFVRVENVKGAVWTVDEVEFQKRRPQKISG
# Assay: PD-seq (MBP pull-down with sequencing); 20 mM Tris-HCl pH 7.5, 100 mM NaCl, 1.5 mM MgCl2, 0.4 uM protein, 0.1 uM dsDNA library, 30 min, room temperature, amylose pull-down; high values mean tight binding
# Conditions: protein: recombinant; tags: His6-MBP; chain copies: 2; dsDNA, one strand shown
# Procedure, shortened: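 Protein and DNA were mixed at 0.4 µM and 0.1 µM and held for 30 min at room temperature in Tris pH 7.5 buffer with NaCl and MgCl2; the protein was a His6-MBP-tagged, N-terminally truncated mouse FoxP3 or FoxP1 fragment from E. coli, and the DNA a Klenow-filled double-stranded degenerate library. Amylose resin captured the complexes, which were washed three times. Binding is read as reads-per-million enrichment of pull-down versus input after Illumina sequencing, with replicates pooled.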
row,Sequence,binding signal
1,GATGATTGTTCTCCCAGCTGATGAATTTCGGTTCTCGAGTAAACAAATTTTCCTAATCTTTCTGTTCAAGCGCCATCTAC,0.825 RPM ratio (pull-down/input)
2,GATGATTGTTCTCCCAGCTGATGAATTTTATTTCTCGAGTAAACAAATTTTCCTAATCTTTCTGTTCAAGCGCCATCTAC,1.16 RPM ratio (pull-down/input)
3,GATGATTGTTCTCCCAGCTGATGAATTGGTTGTATCGAGTAAACAAATTTTCCTAATCTTTCTGTTCAAGCGCCATCTAC,1.3 RPM ratio (pull-down/input)
4,GATGATTGTTCTCCCAGCTGATGAATTATGGCAATCGAGTAAACAAATTTTCCTAATCTTTCTGTTCAAGCGCCATCTAC,1.23 RPM ratio (pull-down/input)
5,GATGATTGTTCTCCCAGCTGATGAATTGGCCAACTCGAGTAAACAAATTTTCCTAATCTTTCTGTTCAAGCGCCATCTAC,0.833 RPM ratio (pull-down/input)
6,GATGATTGTTCTCCCAGCTGATGAATTATTAGTATCGAGTAAACAAATTTTCCTAATCTTTCTGTTCAAGCGCCATCTAC,1.46 RPM ratio (pull-down/input)
7,GATGATTGTTCTCCCAGCTGATGAATTTTGTGTTTCGAGTAAACAAATTTTCCTAATCTTTCTGTTCAAGCGCCATCTAC,1.58 RPM ratio (pull-down/input)
8,GATGATTGTTCTCCCAGCTGATGAATTTGCTGTTTCGAGTAAACAAATTTTCCTAATCTTTCTGTTCAAGCGCCATCTAC,1.33 RPM ratio (pull-down/input)
9,GATGATTGTTCTCCCAGCTGATGAATTCTTATGTTCGAGTAAACAAATTTTCCTAATCTTTCTGTTCAAGCGCCATCTAC,1.21 RPM ratio (pull-down/input)
10,GATGATTGTTCTCCCAGCTGATGAATTCTTTTCATCGAGTAAACAAATTTTCCTAATCTTTCTGTTCAAGCGCCATCTAC,1.07 RPM ratio (pull-down/input)
11,GATGATTGTTCTCCCAGCTGATGAATTTTTACCATCGAGTAAACAAATTTTCCTAATCTTTCTGTTCAAGCGCCATCTAC,1.01 RPM ratio (pull-down/input)
12,GATGATTGTTCTCCCAGCTGATGAATTCTATCTGTCGAGTAAACAAATTTTCCTAATCTTTCTGTTCAAGCGCCATCTAC,0.875 RPM ratio (pull-down/input)
13,GATGATTGTTCTCCCAGCTGATGAATTAACAATATCGAGTAAACAAATTTTCCTAATCTTTCTGTTCAAGCGCCATCTAC,1.87 RPM ratio (pull-down/input)
14,GATGATTGTTCTCCCAGCTGATGAATTAAAGGTCTCGAGTAAACAAATTTTCCTAATCTTTCTGTTCAAGCGCCATCTAC,0.774 RPM ratio (pull-down/input)
15,GATGATTGTTCTCCCAGCTGATGAATTAGTACTGTCGAGTAAACAAATTTTCCTAATCTTTCTGTTCAAGCGCCATCTAC,1 RPM ratio (pull-down/input)
16,GATGATTGTTCTCCCAGCTGATGAATTTGGTTATTCGAGTAAACAAATTTTCCTAATCTTTCTGTTCAAGCGCCATCTAC,1.15 RPM ratio (pull-down/input)
17,GATGATTGTTCTCCCAGCTGATGAATTGTACCACTCGAGTAAACAAATTTTCCTAATCTTTCTGTTCAAGCGCCATCTAC,0.996 RPM ratio (pull-down/input)

row,Sequence,binding signal
1,GATGATTGTTCTCCCAGCTGATGAATTCATTGCATCGAGTAAACAAATTTTCCTAATCTTTCTGTTCAAGCGCCATCTAC,1.24 RPM ratio (pull-down/input)
2,GATGATTGTTCTCCCAGCTGATGAATTTTGTTTATCGAGTAAACAAATTTTCCTAATCTTTCTGTTCAAGCGCCATCTAC,2.61 RPM ratio (pull-down/input)
3,GATGATTGTTCTCCCAGCTGATGAATTCTCTGTTTCGAGTAAACAAATTTTCCTAATCTTTCTGTTCAAGCGCCATCTAC,0.91 RPM ratio (pull-down/input)
4,GATGATTGTTCTCCCAGCTGATGAATTGAAACGCTCGAGTAAACAAATTTTCCTAATCTTTCTGTTCAAGCGCCATCTAC,0.86 RPM ratio (pull-down/input)
5,GATGATTGTTCTCCCAGCTGATGAATTTACTAAATCGAGTAAACAAATTTTCCTAATCTTTCTGTTCAAGCGCCATCTAC,1.72 RPM ratio (pull-down/input)
6,GATGATTGTTCTCCCAGCTGATGAATTTTGTATGTCGAGTAAACAAATTTTCCTAATCTTTCTGTTCAAGCGCCATCTAC,1.54 RPM ratio (pull-down/input)
7,GATGATTGTTCTCCCAGCTGATGAATTGTATTTATCGAGTAAACAAATTTTCCTAATCTTTCTGTTCAAGCGCCATCTAC,2.72 RPM ratio (pull-down/input)
8,GATGATTGTTCTCCCAGCTGATGAATTAAAAAAATCGAGTAAACAAATTTTCCTAATCTTTCTGTTCAAGCGCCATCTAC,1.04 RPM ratio (pull-down/input)
9,GATGATTGTTCTCCCAGCTGATGAATTTTTCTATTCGAGTAAACAAATTTTCCTAATCTTTCTGTTCAAGCGCCATCTAC,0.984 RPM ratio (pull-down/input)
10,GATGATTGTTCTCCCAGCTGATGAATTTTATTGATCGAGTAAACAAATTTTCCTAATCTTTCTGTTCAAGCGCCATCTAC,2.45 RPM ratio (pull-down/input)
11,GATGATTGTTCTCCCAGCTGATGAATTATCTAGATCGAGTAAACAAATTTTCCTAATCTTTCTGTTCAAGCGCCATCTAC,0.863 RPM ratio (pull-down/input)
12,GATGATTGTTCTCCCAGCTGATGAATTATTTCTGTCGAGTAAACAAATTTTCCTAATCTTTCTGTTCAAGCGCCATCTAC,1.11 RPM ratio (pull-down/input)
13,GATGATTGTTCTCCCAGCTGATGAATTCTGCCTGTCGAGTAAACAAATTTTCCTAATCTTTCTGTTCAAGCGCCATCTAC,0.791 RPM ratio (pull-down/input)
14,GATGATTGTTCTCCCAGCTGATGAATTGACATCCTCGAGTAAACAAATTTTCCTAATCTTTCTGTTCAAGCGCCATCTAC,1.19 RPM ratio (pull-down/input)
15,GATGATTGTTCTCCCAGCTGATGAATTCAGACGTTCGAGTAAACAAATTTTCCTAATCTTTCTGTTCAAGCGCCATCTAC,0.787 RPM ratio (pull-down/input)
16,GATGATTGTTCTCCCAGCTGATGAATTACTAATGTCGAGTAAACAAATTTTCCTAATCTTTCTGTTCAAGCGCCATCTAC,1.28 RPM ratio (pull-down/input)
17,GATGATTGTTCTCCCAGCTGATGAATTATGTGAATCGAGTAAACAAATTTTCCTAATCTTTCTGTTCAAGCGCCATCTAC,1.14 RPM ratio (pull-down/input)
